SARS 3CLpro inh-1: SARS-CoV 3CLpro protease inhibitors, primary screen, biochemical, quenched FRET; Replicase polyprotein 1ab (Severe acute respiratory syndrome coronavirus), P0C6X7; recombinant SARS-CoV 3CLpro, quenched FRET peptide cleavage; inhibition, % at 6 µM; actives 0.14% (n = 290,000); in the data active = inhibition above about 12%
BoNT-A LC inh2: BoNT/A light chain protease inhibitors, primary screen, biochemical, flow cytometry, MLPCN library | Botulinum neurotoxin type A light chain protease (Clostridium botulinum A str. ATCC 3502) | multiplex microsphere protease substrate cleavage | inhibition, % at 10 µM | actives 0.17% (n = 360,000) | AID 588499, 2011
Anthrax LF prot: Bacillus anthracis LF protease inhibitors, primary screen, biochemical, multiplex microsphere, MLPCN library; actives 0.12% (n = 360,000); Lethal factor (Bacillus anthracis), P15917; AID 588501, 2011; multiplex microsphere protease cleavage assay; inhibition, % at 10 µM
Autofluor counter: compound fluorescence in toxin protease inhibitor counterscreen. compound autofluorescence counterscreen, microsphere flow cytometry; active compounds read high. fluorescence intensity (concentration not given with the values). actives 3.1% (n = 360,000). AID 624483; in the data active = fluorescence intensity above about 16000; inconclusive = no clear call, values can overlap the other calls
BoNT-F LC inh: BoNT/F light chain protease inhibitors, primary screen, biochemical, flow cytometry, MLPCN library. Botulinum neurotoxin type F light chain protease (Clostridium botulinum). Multiplex microsphere protease cleavage assay. inhibition, % at 10 µM. actives 0.22% (n = 360,000); in the data active = inhibition above about 35%, passing the limit was not always enough; inconclusive = no clear call, values can overlap the other calls
SARS 3CLpro inh-2: confirmation of SARS coronavirus 3C-like protease inhibitors, retest, confirmation, biochemical; shares compounds with SARS 3CLpro inh-1; QFRET protease activity assay, 3CLpro; inhibition, % at 6 µM; actives 36% (n = 380); in the data active = inhibition above about 13%
Of the large screens only hits and unclear results are named; the others gave an inactive call (follow-up assays come after a bar, where shown). Hits are enriched below; roughly 3.5% of the tested compounds scored in any of these assays. Cut-off read from the data, not from the text of the source, unless noted: active = inhibition above about 30%; inconclusive = no clear call, values can overlap the other calls; inactive = below that.

COc1cc(/C=N\NC(=O)Cn2nnc3ccccc32)cc(OC)c1OC	SARS 3CLpro inh-1 37 | SARS 3CLpro inh-2 57
CN(C)c1nc(N(C)C)n(C(=O)c2ccc(F)cc2)n1	none
CCOc1ccc(N(CC(=O)Nc2ccc(CC)cc2)S(=O)(=O)c2c(C)[nH]c(=O)[nH]c2=O)cc1	SARS 3CLpro inh-1 14 | SARS 3CLpro inh-2 inactive
CCOc1ccc(N(CC(=O)NCCSCc2ccco2)S(=O)(=O)c2ccc(C)cc2)cc1	SARS 3CLpro inh-1 12 | SARS 3CLpro inh-2 inactive
CCn1cc(C(=O)NC(=S)Nc2ccccc2[N+](=O)[O-])cn1	SARS 3CLpro inh-1 13 | SARS 3CLpro inh-2 inactive
CCOC(=O)c1[nH]c(C)c(C(=O)Nc2ccc(C)c(F)c2)c1C	none
CCOC(=O)c1oc2nc(CC(C)C)c3c(c2c1N)CCCC3	SARS 3CLpro inh-1 13 | SARS 3CLpro inh-2 inactive
Cc1ccccc1NC1=C/C(=N\S(=O)(=O)c2ccc(C(=O)O)cc2)c2ccccc2C1=O	SARS 3CLpro inh-1 16 | SARS 3CLpro inh-2 inactive
Clc1ccccc1Nc1nc(-c2cccnc2)cs1	SARS 3CLpro inh-1 14 | SARS 3CLpro inh-2 inactive
O=C(CSc1ccccn1)Nc1nonc1[N+](=O)[O-]	SARS 3CLpro inh-1 41 | SARS 3CLpro inh-2 49
COc1ccc(Cl)cc1S(=O)(=O)N1CCC(C(=O)NCCc2ccccc2)CC1	BoNT-F LC inh inconclusive
COc1ccccc1CCNC(=O)C(=O)NCC1OCCN1S(=O)(=O)c1ccc2c(c1)OCCO2 (centres undefined)	SARS 3CLpro inh-1 13 | SARS 3CLpro inh-2 inactive
CC(=O)Nc1ccc(S(=O)(=O)NC2(C(F)(F)F)NC(=O)N(c3ccc(C)cc3)C2=O)cc1 (centres undefined)	none
CC(=O)N(c1ccc(C(F)(F)F)cc1)S(=O)(=O)c1ccc(N2C(=O)CCC2=O)cc1	SARS 3CLpro inh-1 13 | SARS 3CLpro inh-2 inactive
COc1cccc(CN(C)C(=O)CN2C(=O)NC3(CCCc4ccccc43)C2=O)c1 (centres undefined)	none (no result: SARS 3CLpro inh-1)
Cc1cccc(OC(=O)C2C(c3ccccc3)C(C(=O)O)C2c2ccccc2)c1 (centres undefined)	none
Cc1ccc(C2C3=C(CC(C)(C)CC3=O)Nc3onc(C)c32)cc1 (centres undefined)	SARS 3CLpro inh-1 15 | SARS 3CLpro inh-2 inactive
COCCNC(=O)C(c1ccccc1)N(Cc1cccs1)C(=O)Cn1nnc2ccccc21 (centres undefined)	SARS 3CLpro inh-1 23 | SARS 3CLpro inh-2 21
C[C@H](CO)N1C[C@H](C)[C@@H](CN(C)S(C)(=O)=O)Oc2ccc(NC(=O)CCC(F)(F)F)cc2C1=O	none (no result: SARS 3CLpro inh-1)
O=C(O)c1ccccc1C(=O)NCc1cccnc1	none
Cc1ccc(NC(=S)N=Nc2c(O)n(C)c3ccc(S(=O)(=O)N4CCOCC4)cc23)cc1C	none
Cc1ccc(/C=C/C(=O)c2cc(Br)ccc2OC(=O)c2ccco2)cc1	SARS 3CLpro inh-1 23 | SARS 3CLpro inh-2 32
COCCNC(=O)C(c1ccc(C)o1)N(C(=O)Cn1nnc2ccccc21)c1ccccc1 (centres undefined)	SARS 3CLpro inh-1 14 | SARS 3CLpro inh-2 inactive
O=C(O)c1cc2nc3c(c(C(F)(F)F)n2n1)CCc1ccccc1-3	none
COc1cc(CN2CCC(C(=O)NC(c3ccccc3)c3ccsc3)CC2)cc(OC)c1 (centres undefined)	none (no result: SARS 3CLpro inh-1)
CC(C)Oc1ccc(S(=O)(=O)N2CCCCC2)cc1NC(=O)CN1C(=O)NC(C)(C2CC2)C1=O (centres undefined)	none (no result: SARS 3CLpro inh-1)
CN(C)S(=O)(=O)c1cccc(NC(=O)CSc2cccc3cccnc23)c1	SARS 3CLpro inh-1 17 | SARS 3CLpro inh-2 35
CCC1(c2ccc(Cl)cc2)NC(=O)N(CC(=O)NC2CCCCCC2)C1=O (centres undefined)	none (no result: SARS 3CLpro inh-1)
Cc1cccc(CN2CCN(C(=O)CCl)CC2)c1	SARS 3CLpro inh-1 16 | SARS 3CLpro inh-2 47
O=C(c1cc(=O)[nH]c2ccccc12)N1CCN(c2ccccc2)CC1	SARS 3CLpro inh-1 32 | SARS 3CLpro inh-2 31
Cc1cc(C(=O)CSc2nnc(N)s2)c(C)n1CCc1ccc(F)cc1	none
O=C(c1ccccc1)N1CCN(CC(O)COc2cccc3ccccc23)CC1 (centres undefined)	none
Cn1cc(Br)c(C(=O)NC2CCCCCC2)n1	none
CCNc1c(C(=O)O)ccc2c1C(=O)c1ccccc1C2=O	none
COc1cccc(CNC(=O)CN(c2ccc(C(C)C)cc2)S(=O)(=O)c2c(C)noc2C)c1	SARS 3CLpro inh-1 15 | SARS 3CLpro inh-2 inactive
Cc1cccc(N2CCN(C(=O)c3cc(=O)[nH]c4ccccc34)CC2)c1C	SARS 3CLpro inh-1 41 | SARS 3CLpro inh-2 55
O=C(CSc1nc2ccccc2c(=O)[nH]1)N1CCCCCC1	none
Cc1ccc(Nc2nc(N)c([N+](=O)[O-])c(N3CCOCC3)n2)cc1C	SARS 3CLpro inh-1 13 | SARS 3CLpro inh-2 inactive
COc1ccc(S(=O)(=O)N2CCOC2CNC(=O)C(=O)NCCN(C)C)cc1 (centres undefined)	SARS 3CLpro inh-1 13 | SARS 3CLpro inh-2 inactive
CCC(CC)C(=O)N1N=C(c2ccc(NS(C)(=O)=O)cc2)CC1c1ccc(C)cc1 (centres undefined)	none
O=C(COC(=O)CCc1c[nH]c2ccccc12)Nc1ccccc1	none (no result: SARS 3CLpro inh-1)
CC1=C(C(=O)Nc2ccc(C)cc2C)C(c2ccc([N+](=O)[O-])cc2)n2ncnc2N1 (centres undefined)	none
COc1ccc(C)c(NC(=O)C2CC(=O)NC3=C2C(=O)CCC3)c1 (centres undefined)	none
COc1ccc(-c2n[nH]c(C(F)(F)F)c2-c2cc3ccccc3o2)c(O)c1	SARS 3CLpro inh-1 14 | SARS 3CLpro inh-2 inactive
CCOC(=O)CNc1nc(Cl)c(C#N)s1	none
CC(C)(C)OC(=O)[C@H](Cc1ccccc1)NC(=O)c1[nH]cnc1C(=O)N[C@@H](Cc1ccccc1)C(=O)OCc1ccccc1	SARS 3CLpro inh-1 13 | SARS 3CLpro inh-2 inactive
COc1ccc(Cl)cc1NC(=O)CSc1nc2sccc2c(=O)[nH]1	none
Cc1cccc2nc(Cn3c(=O)n(CCC(=O)NCc4ccco4)c(=O)c4ccccc43)cc(=O)n12	none (no result: SARS 3CLpro inh-1)
Cc1cccc(-n2nc(C)c3c(C(=O)O)cc(-c4cccs4)nc32)c1	SARS 3CLpro inh-1 13 | SARS 3CLpro inh-2 inactive
O=C(NCc1ccco1)C(c1cccs1)N(Cc1ccccc1)C(=O)Cn1nnc2ccccc21 (centres undefined)	SARS 3CLpro inh-1 20 | SARS 3CLpro inh-2 29
O=C(c1ccc(Br)c(S(=O)(=O)N2CCCCC2)c1)N1CCCCC1	none
O=C1C2C(c3ccccc3)C=CC(c3ccccc3)C2C(=O)N1c1cccnc1 (centres undefined)	SARS 3CLpro inh-1 20 | SARS 3CLpro inh-2 70
Cc1cccc(-n2ncc3c(NCc4ccccc4)ncnc32)c1	none
COc1ccc(CNC(=O)C2CCCN2S(=O)(=O)c2ccc(Cl)cc2)cc1 (centres undefined)	none
COc1cccc(CN2CCN(C(=O)c3cccc(OC)c3)CC2)c1	none
COc1ccc(S(=O)(=O)c2c(O)c3ccc(C(=O)Nc4cccc(F)c4)cc3[nH]c2=O)cc1	SARS 3CLpro inh-1 13 | SARS 3CLpro inh-2 inactive
Nc1ncc(Br)cc1S(=O)(=O)Nc1cc(C(F)(F)F)cc(C(F)(F)F)c1	SARS 3CLpro inh-1 23 | SARS 3CLpro inh-2 15

Screening data: PubChem BioAssay, several laboratories
